The nature of assay [1]: Nuclear factor erythroid 2-related factor 2/antioxidant responsive element (Nrf2/ARE) small molecule agonists: qHTS cell viability counter screen in human keratinocytes (AID 1919968; active means well fitted curve in the direction sought with a large enough effect in the repeat runs; an effect the other way counts as inactive or inconclusive; further: nearly all actives have a fitted effect of over 55% in size; further: potency means the concentration at half of the fitted maximal effect). An outline of the steps: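 KeratinoSens HaCaT cells, 1,500/well, preincubated 5 h, then exposed to compounds in DMSO for 23 h at 37 C/5% CO2. Viability read as CellTiter-Fluor fluorescence after 1 h, in the same wells as the ARE-luciferase read.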
A general note: Quantitative high-throughput screening tests each substance at several concentrations.

Assay [2] can be described thus: Nuclear factor erythroid 2-related factor 2/antioxidant responsive element (Nrf2/ARE) small molecule agonists: luciferase reporter gene qHTS assay in human keratinocytes (AID 1919969). Further: nearly all actives have a fitted effect of over 35% in size. On the technique in general: Reporter assays use an easily measured gene product as a stand-in for the process of interest.
For assay [3], the target named is Gonadotropin-releasing hormone receptor (Homo sapiens) (UniProt P30968). Briefly: Human gonadotropin-releasing hormone receptor (GnRHR) small molecule agonists, calcium flux assay in GnRHR-HEK293 cells (AID 1920063). Further: nearly all actives have a fitted effect of over 35% in size. Summed up: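 HEK293 cells stably expressing human GnRHR were dye-loaded for 1 h at 37 C. Compound was added in agonist mode and fluorescence (Ex/Em 480/540) recorded kinetically for 3 min. Fifteen concentrations, triplicates.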
(In general: A change in cytosolic calcium serves as a functional read-out for many receptors and channels.)

In assay [4] the target is KiSS-1 receptor (Homo sapiens) (UniProt Q969F8). Briefly: Human kisspeptin (KISS1R) small molecule agonists, calcium flux assay in KISS1R-HEK293 cells (AID 1920064; active means well fitted curve in the direction sought with a large enough effect in the repeat runs; an effect the other way counts as inactive or inconclusive). An outline of the steps:
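HEK293 cells stably expressing human KISS1R were loaded with calcium dye for 1 h at 37 C, then given compound; fluorescence (Ex/Em 480/540) was read kinetically for 3 min. Fifteen concentrations, triplicate.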

The nature of assay [5]: G protein-coupled receptor (GPCR) small molecule agonists, calcium flux assay: HEK293 wild type cell line counter screen (AID 1920065). An outline of the steps: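 Wild-type HEK293 cells plated 18 h, loaded with calcium dye 1 h at 37 C, then compounds added in agonist mode (ATP as positive control). Kinetic fluorescence Ex/Em 480/540 recorded 3 min at 1 sec intervals; 15 concentrations, triplicate.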

Assay [6] can be described thus: p53 small molecule agonists, cell-based qHTS assay with human liver microsomes (AID 1963577).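 Further: p53 response element beta-lactamase reporter cells with liver microsomes plus NADPH.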 An outline of the steps:
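Metabolically competent format: test substances, human liver microsomes and NADPH (both 0.5 mg/mL final) incubated with p53RE-bla cells 16 h at 37 C. Beta-lactamase reporter signal then quantified by fluorescence.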

The nature of assay [7]: p53 small molecule agonists, cell-based qHTS assay with rat liver microsomes (AID 1963578). Summed up: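 Each plate received p53RE-bla cells, then compound, then rat liver microsomes and NADPH (both 0.5 mg/mL final). Plates were held 16 h at 37 C, and beta-lactamase activity was detected with LiveBLAzer over 2 h.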
Assay [8] can be described thus: p53 small molecule agonists, cell-based qHTS assay with human liver microsomes: qHTS cell viability counter screen (AID 1963579). Further: nearly all actives have a fitted effect of over 45% in size. Summed up: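 Tox21 library compounds, delivered from DMSO stocks, were tested on p53RE-bla cells together with 0.5 mg/mL human liver microsomes and 0.5 mg/mL NADPH (final) over 16 h at 37 C; CellTiter-Glo luminescence served as the cytotoxicity measure.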

The nature of assay [9]: p53 small molecule agonists, cell-based qHTS assay: qHTS cell viability counter screen (AID 1963581). Further: nearly all actives have a fitted effect of over 45% in size. Further: potency means the concentration at half of the fitted maximal effect. An outline of the steps:
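p53RE-bla HCT-116 cells, compounds added 5 h after plating and incubated 16 h at 37 C. Cytotoxicity measured in the same wells as intracellular ATP by CellTiter-Glo luminescence after 30 min at room temperature.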

Assay [10] addresses Muscarinic acetylcholine receptor M1 (Homo sapiens) (UniProt P11229). Briefly: Cholinergic receptor muscarinic 1 (CHRM1) small molecule agonists, cell-based qHTS assay (AID 1963589). Further: nearly all actives have a fitted effect of over 35% in size. Summed up:
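CHO cells stably expressing human CHRM1 were loaded with calcium dye for 1 h at 37 C, then compound was added in agonist mode. Intracellular calcium fluorescence was followed kinetically at 1 s intervals. Fifteen concentrations were tested in three independent runs.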

Assay [11] has as its target D(2) dopamine receptor (Homo sapiens) (UniProt P14416). Briefly: Dopamine D2 receptor (DRD2) small molecule agonists, cell-based qHTS assay (AID 1963594). Further: nearly all actives have a fitted effect of over 35% in size. An outline of the steps:
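HEK293 cells stably expressing human DRD2, pre-treated with PDE inhibitor Ro20-1724 (0.1 mM final) and compound 10 min at room temperature, then stimulated with NKH477 (200nM […]) for 30 min. cAMP read by HTRF (665/620 nm).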

Assay [12] concerns the target 5-hydroxytryptamine receptor 2A (Homo sapiens) (UniProt P28223). In words: 5-hydroxytryptamine receptor 2A (HTR2A) small molecule antagonists, cell-based qHTS assay (AID 1963586). Further: nearly all actives have a fitted effect of over 45% in size. Summed up:
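Antagonist-mode intracellular calcium assay: DOI (4 nM) added after 5 min compound pre-incubation at room temperature to dye-loaded HTR2A-CHO cells. Fluorescence followed for 3 min, sampled every second.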

Assay [13] shares this target. In words: 5-hydroxytryptamine receptor 2A (HTR2A) small molecule agonists, cell-based qHTS assay (AID 1963587). Further: nearly all actives have a fitted effect of over 30% in size. Summed up: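 CHO cells stably expressing human HTR2A, plated 18 h, loaded with calcium dye 1 h at 37 C. Agonist mode: compounds added and intracellular calcium fluorescence recorded kinetically for 2 min at 1 sec intervals.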
Assay [14] in a line: cAMP Responsive Elements (CRE) small molecule agonists, cell-based qHTS assay (AID 1963590). An outline of the steps:
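CRE-bla HEK 293T cells, 2,000/well in DMEM with 10% dialyzed FBS and 25 mM HEPES, pre-incubated 18 h at 37 C, then exposed to compound 3 h at 37 C. Beta-lactamase reporter read with LiveBLAzer B/G FRET substrate after 2 h at room temperature.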

The nature of assay [15]: cAMP Responsive Elements (CRE) small molecule antagonists, cell-based qHTS assay (AID 1963591; active means well fitted inhibition curve with a large enough effect in the signal ratio in the repeat runs, not every such curve was filed as active; the % refers to the signal ratio). Summed up:
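CRE-bla HEK293T cells plated 18 h, then given compound plus NKH477 at 0.25 uM final for 3 h at 37C. Beta-lactamase reporter read with LiveBLAzer B/G FRET substrate after 2 h at room temperature.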

Assay [16] deals with Beta-2 adrenergic receptor (Homo sapiens) (UniProt P07550). In words: Adrenergic beta2 receptor (ADRB2) small molecule antagonists, cell-based qHTS assay (AID 1963592). Further: series mostly up to about 92 µM; nearly all actives have a fitted effect of over 50% in size. Summed up: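 Cells (CHO, stable ADRB2 overexpression) incubated 18-20hr at 37C; compounds added from DMSO; agonist mix (1nM isoproterenol, 100uM IBMX, 25uM Ro-20-1724) added; 0.5hr RT; d2-cAMP and anti-cAMP-cryptate added; 1hr RT; 665/615 nm read.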

For assay [17], the target named is D(2) dopamine receptor (Homo sapiens) (UniProt P14416). In words: Dopamine D2 receptor (DRD2) small molecule antagonists, cell-based qHTS assay (AID 1963595; active means well fitted inhibition curve with a large enough effect in the signal ratio in the repeat runs, with a control signal flat; the % refers to the signal ratio; further: potency means the concentration at half of the fitted maximal effect). Summed up:
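Stable D2 receptor HEK293 line, 24 h after seeding. Compound preincubated 10 min, then quinpirole (12 nM) with forskolin analogue NKH477 (200 nM), 30 min, room temperature. Detection by time-resolved FRET of cAMP.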

A short description of assay [18]: p53 small molecule agonists, cell-based qHTS assay (AID 1963582; active means well fitted activation curve with a large enough effect in the signal ratio in the repeat runs, not every such curve was filed as active; the % refers to the signal ratio). An outline of the steps: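 p53RE-bla reporter cells, compounds added in DMSO after 5 h plating, incubated 16 h at 37 C. Beta-lactamase read via 2 h room-temperature LiveBLAzer B/G FRET substrate, fluorescence intensity.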
For assay [19], the target named is Muscarinic acetylcholine receptor M1 (Homo sapiens) (UniProt P11229). In words: Cholinergic receptor muscarinic 1 (CHRM1) small molecule antagonists, cell-based qHTS assay (AID 1963588). Further: nearly all actives have a fitted effect of over 40% in size. An outline of the steps:
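CHRM1-CHO calcium-flux assay, antagonist mode. Cells were seeded 18 h, dye-loaded 1 h at 37 C and given compound for 5 min at RT, then acetylcholine was added at 50nM. FDSS fluorescence was read 3 min; 15 concentrations, three runs.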

This note sets out measurements from PubChem BioAssay (Tox21).

The structures appear in SMILES notation. Values without a mark were called inactive. Records with an inconclusive call do not appear. Activity calls are given as the source filed them. Unless noted, the call rests on the fitted dose curve.

KiSS-1 receptor (Homo sapiens), sequence (Q969F8 whole entry, looked up): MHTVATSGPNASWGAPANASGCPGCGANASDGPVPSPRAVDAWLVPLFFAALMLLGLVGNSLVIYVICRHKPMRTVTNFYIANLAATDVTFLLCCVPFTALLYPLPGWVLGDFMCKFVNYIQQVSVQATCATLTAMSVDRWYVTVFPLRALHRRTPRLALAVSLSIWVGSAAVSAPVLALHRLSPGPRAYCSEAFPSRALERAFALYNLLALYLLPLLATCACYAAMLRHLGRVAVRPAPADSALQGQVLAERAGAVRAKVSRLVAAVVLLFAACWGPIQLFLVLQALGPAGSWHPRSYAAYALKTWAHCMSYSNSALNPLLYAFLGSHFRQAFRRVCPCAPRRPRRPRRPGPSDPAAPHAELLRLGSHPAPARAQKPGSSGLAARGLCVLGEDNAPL
Beta-2 adrenergic receptor (Homo sapiens), sequence (P07550 whole entry, looked up): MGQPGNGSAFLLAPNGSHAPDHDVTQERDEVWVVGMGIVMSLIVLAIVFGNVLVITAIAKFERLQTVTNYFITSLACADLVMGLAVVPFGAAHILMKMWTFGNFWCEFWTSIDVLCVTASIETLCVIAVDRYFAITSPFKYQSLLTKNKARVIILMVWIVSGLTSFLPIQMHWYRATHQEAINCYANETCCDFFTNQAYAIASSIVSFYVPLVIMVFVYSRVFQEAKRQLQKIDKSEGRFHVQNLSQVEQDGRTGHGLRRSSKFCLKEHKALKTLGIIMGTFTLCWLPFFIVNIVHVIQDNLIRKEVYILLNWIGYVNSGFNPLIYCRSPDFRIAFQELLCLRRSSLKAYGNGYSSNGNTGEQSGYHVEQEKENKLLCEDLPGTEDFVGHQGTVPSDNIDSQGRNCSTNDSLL
5-hydroxytryptamine receptor 2A (Homo sapiens), sequence (P28223 whole entry, looked up): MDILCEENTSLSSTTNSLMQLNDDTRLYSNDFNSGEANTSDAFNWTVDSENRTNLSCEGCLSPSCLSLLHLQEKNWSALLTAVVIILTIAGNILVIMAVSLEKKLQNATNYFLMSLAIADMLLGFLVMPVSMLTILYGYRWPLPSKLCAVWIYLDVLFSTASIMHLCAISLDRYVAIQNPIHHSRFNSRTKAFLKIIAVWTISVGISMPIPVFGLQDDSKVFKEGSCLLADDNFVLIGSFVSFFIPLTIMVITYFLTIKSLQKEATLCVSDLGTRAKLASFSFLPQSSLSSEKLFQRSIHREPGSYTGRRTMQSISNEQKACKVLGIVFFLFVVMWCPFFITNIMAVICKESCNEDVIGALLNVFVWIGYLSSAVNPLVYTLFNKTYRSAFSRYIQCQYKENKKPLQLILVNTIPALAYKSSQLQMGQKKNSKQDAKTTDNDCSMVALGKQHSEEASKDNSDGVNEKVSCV
Gonadotropin-releasing hormone receptor (Homo sapiens), sequence (P30968 whole entry, looked up): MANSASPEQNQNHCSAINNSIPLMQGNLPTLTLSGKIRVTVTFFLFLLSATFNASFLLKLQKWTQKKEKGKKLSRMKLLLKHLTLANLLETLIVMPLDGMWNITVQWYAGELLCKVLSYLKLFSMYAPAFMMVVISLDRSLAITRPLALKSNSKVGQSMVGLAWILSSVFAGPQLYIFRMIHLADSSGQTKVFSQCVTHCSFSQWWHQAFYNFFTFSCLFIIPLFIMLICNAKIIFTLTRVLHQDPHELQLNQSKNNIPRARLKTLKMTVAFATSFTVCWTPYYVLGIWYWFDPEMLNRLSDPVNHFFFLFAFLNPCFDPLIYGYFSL
D(2) dopamine receptor (Homo sapiens), sequence (P14416 whole entry, looked up): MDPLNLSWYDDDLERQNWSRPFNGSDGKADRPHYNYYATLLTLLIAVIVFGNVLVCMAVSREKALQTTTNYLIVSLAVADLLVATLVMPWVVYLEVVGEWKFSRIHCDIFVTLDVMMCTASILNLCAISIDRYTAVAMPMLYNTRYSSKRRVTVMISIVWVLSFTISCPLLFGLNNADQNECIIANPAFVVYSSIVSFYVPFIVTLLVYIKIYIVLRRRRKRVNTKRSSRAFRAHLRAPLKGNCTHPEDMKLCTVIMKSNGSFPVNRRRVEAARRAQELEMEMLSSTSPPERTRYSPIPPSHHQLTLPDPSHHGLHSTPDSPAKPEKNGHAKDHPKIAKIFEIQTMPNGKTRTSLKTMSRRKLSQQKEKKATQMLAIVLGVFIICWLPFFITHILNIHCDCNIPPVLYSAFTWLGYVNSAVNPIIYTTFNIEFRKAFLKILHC
Muscarinic acetylcholine receptor M1 (Homo sapiens), sequence (P11229 whole entry, looked up): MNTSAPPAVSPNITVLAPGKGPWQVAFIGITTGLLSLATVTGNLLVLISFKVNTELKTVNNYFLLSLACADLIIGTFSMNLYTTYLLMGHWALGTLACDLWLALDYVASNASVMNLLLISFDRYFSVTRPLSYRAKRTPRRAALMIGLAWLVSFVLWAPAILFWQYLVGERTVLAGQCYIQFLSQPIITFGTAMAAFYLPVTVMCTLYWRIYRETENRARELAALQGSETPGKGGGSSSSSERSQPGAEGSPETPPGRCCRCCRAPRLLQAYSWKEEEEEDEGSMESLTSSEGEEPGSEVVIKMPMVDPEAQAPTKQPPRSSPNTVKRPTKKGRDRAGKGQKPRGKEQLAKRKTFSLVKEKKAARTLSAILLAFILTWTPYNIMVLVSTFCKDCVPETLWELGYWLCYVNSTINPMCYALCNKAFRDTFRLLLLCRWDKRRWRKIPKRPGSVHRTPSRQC

Turning to `CCCCCCCCOc1ccccc1C(=O)Nc1ccc(C(=O)OCC[N+](C)(CC)CC)cc1`, the Potency result in assay [1], in assay [2], in [3], in assay [6], in assay [7] and in [8] was “inactive” throughout. The Potency entry in [9], in assay [10] and in assay [11] was “inactive” throughout. Also, the outcome in [4] and in [5] was inactive.

As for `N#C[C@@H]1CC(F)(F)CN1C(=O)CNC1CC2CCC(C1)N2c1ncccn1` (some centres not stated), the Potency result in assay [1], in assay [2], in [3], in assay [6], in assay [7] and in assay [8] was “inactive” in each case. Also, the Potency result in assay [9], in assay [12], in assay [13], in [10], in [14] and in assay [15] was “inactive” each time. Moreover, the Potency entry in assay [16], in [11] and in [17] was “inactive” in each case. In addition, the result in assay [4] and in assay [5] was inactive.

On to `CC(=O)Oc1cc2c(s1)CCN(C(C(=O)C1CC1)c1ccccc1F)C2` (configuration not stated), for which the Potency result in [1], in assay [2], in assay [3], in [6], in [7] and in assay [8] was “inactive” in each case. Also, the Potency entry in assay [18], in assay [12], in assay [13], in assay [19], in assay [10] and in [16] was “inactive” each time. Besides, the Potency result in assay [11] and in assay [17] was “inactive” each time. The result in assay [4] and in assay [5] was inactive.

For `CCOC(=O)[C@H](CCc1ccccc1)N[C@H]1CS[C@H](c2cccs2)CN(CC(=O)O)C1=O`, the Potency result in [1], in assay [2], in assay [3], in assay [6], in assay [7] and in assay [8] was “inactive” throughout. For the same compound, the Potency result in assay [9], in [12], in assay [13], in assay [19], in [10] and in assay [14] was “inactive” each time. For the same compound, the Potency entry in assay [15], in assay [16] and in assay [17] was “inactive” throughout. In addition, the outcome in [4] and in assay [5] was inactive.

Consider `CCOC(=O)O[C@H](C)OC(=O)c1ccc2c(c1)cc(C(=O)NC1CCN(C(C)C)CC1)n2Cc1cc(-c2ccc(Cl)s2)on1`, for which the Potency in assay [1] is 11.4 µM (active); in assay [9] it was 38.1 µM (active); in assay [17], 50.9 µM (active). Further, the Potency result in assay [2], in assay [3], in [6], in assay [7], in assay [8] and in [12] was “inactive” in each case. In addition, the Potency entry in assay [13] and in assay [10] was “inactive” in each case. In addition, the outcome in [4] and in assay [5] was inactive.

As to `CCn1cc(C(=O)O)c(=O)c2cc(F)c(N3CCNCC3)cc21`, the Potency entry in assay [1], in [2], in assay [3], in assay [6], in assay [7] and in assay [8] was “inactive” each time. Further, the Potency result in assay [9], in [18], in assay [14], in [15], in [16] and in assay [11] was “inactive” throughout. Besides, in [17], the Potency result was “inactive”. The result in assay [4] and in assay [5] was inactive.

Take `O=Cc1ccccc1[N+](=O)[O-]`: the Potency entry in assay [1], in assay [2], in assay [3], in assay [6], in [7] and in [8] was “inactive” in each case. Also, the Potency result in [9], in assay [13], in assay [19], in [10], in assay [14] and in assay [15] was “inactive” each time. For the same compound, the Potency entry in [16], in [11] and in assay [17] was “inactive” each time. The outcome in [4] and in [5] was inactive.

Take `CCCCCCCCCCCCCCCC(=O)OC[C@H](O)[C@H]1OC(=O)C(O)=C1O`: the Potency entry in [1], in assay [2], in assay [3], in [6], in [7] and in assay [8] was “inactive” throughout. Besides, the Potency entry in assay [9], in [12], in assay [13], in assay [19], in [10] and in assay [16] was “inactive” each time. Moreover, the Potency result in assay [11] and in assay [17] was “inactive” throughout. Also, the result in assay [4] and in [5] was inactive.
